Assay results reported in PubChem BioAssay (NCI).
This is part of a sample that, as a whole, favours compounds with a hit. Of some 83,000 tested, about 20% had one in any assay.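 How to read the values: 0–100, growth inhibition (40 = 60% inhibited); 0, no net growth; -100 to 0, cell death (-40 = 40% of starting cells died; -100 = all dead).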 A number with no mark means an inactive call. Calls of active or inactive are those of the source. How the source made its calls: active means growth percent below 10; inactive means the rest.

What was measured:
Assay in all cases: NCI-60 one-dose screen, 48 h (100 = growth as untreated, 0 = no growth, -100 = all killed)
Settings in all cases: 10 µM unless noted
[1] = test system: SK-MEL-2 melanoma
[2] = test system: EKVX NSCLC
[3] = test system: SN12C renal
[4] = test system: UO-31 renal
[5] = test system: TK-10 renal
[6] = test system: ACHN renal
[7] = test system: CAKI-1 renal
[8] = test system: A498 renal
[9] = test system: CCRF-CEM leukemia
[10] = test system: MOLT-4 leukemia
[11] = test system: SR leukemia
[12] = test system: RPMI-8226 leukemia
[13] = test system: OVCAR-8 ovarian
[14] = test system: OVCAR-5 ovarian
[15] = test system: OVCAR-4 ovarian
[16] = test system: SK-OV-3 ovarian
[17] = test system: IGROV1 ovarian
[18] = test system: OVCAR-3 ovarian
[19] = test system: NCI/ADR-RES ovarian
[20] = test system: HS 578T breast

SMILES | growth [1] | growth [2] | growth [3] | growth [4] | growth [5] | growth [6] | growth [7] | growth [8] | growth [9] | growth [10] | growth [11] | growth [12] | growth [13] | growth [14] | growth [15] | growth [16] | growth [17] | growth [18] | growth [19] | growth [20]
CCCCn1sc(=O)n(Cc2ccc(CNC(=O)OCc3ccc4c(Br)cc(Br)c(O)c4n3)cc2)c1=O | 45.6% | 103% | 29.5% | 42.7% | 74.8% | 33.6% | 22.4% | -7.85% (active) | 18.1% | 14.6% | 5.73% (active) | 18.7% | 13.7% | 52% | 51.7% | 34.6% | 15.7% | -0.408% (active) | 9.82% (active) | 
COc1cc(C(=O)c2c(-c3ccccc3)oc3c(OC)cccc23)cc(OC)c1O | 62% | 44.9% | 27.1% | 46.2% | 64.6% | 28.1% | 33.1% | -26.1% (active) | 13.8% | 18.7% | 11.1% | 23.9% | 20.4% | 45.7% | 42.1% | 45.1% | 18.8% | 0.78% (active) | 10.5% | 
O=C(CCC(=O)c1nc2ncccc2[nH]1)NN1C(=O)CSC1c1ccc(Cl)cc1 (stereo not given) | 106% | 100% | 97% | 70.7% | 126% | 97.4% | 84.2% | 111% | 83.8% | 106% | 55.9% | 87.1% | 101% | 106% | 94.1% | 100% | 86.7% | 98.7% | 100% | 101%
c1ccc(CCc2ccccc2-c2cc(-c3ccccc3)on2)cc1 | 86.4% | 86.4% | 85.5% | 75.5% | 110% | 89.2% | 92.2% | 89% | 82.7% | 73.1% | 75.7% | 83.5% | 103% | 89.9% | 77.2% | 83.1% | 66.4% | 96% | 98.3% | 89.4%
CN1CCN(CCCOc2ccc3ncnc(Nc4ccc(Oc5cccc(F)c5)c(Cl)c4)c3c2)CC1 | -8.81% (active) | 29.6% | 49.4% | 34.2% | 37% | -11.3% (active) | 5.24% (active) | 33.2% | -6.61% (active) | -3.25% (active) | 1.08% (active) | -30.1% (active) |  | 25.4% | 3.58% (active) | 8.4% (active) | -5.39% (active) | 0.254% (active) | 41.9% | 42.3%
Cn1cc(-c2nc(-c3c[nH]c4ccncc34)cs2)c2cc(Br)ccc21 | -57.7% (active) | -75.3% (active) | -74.4% (active) | -91.2% (active) | -84% (active) | -98.9% (active) | -77.2% (active) | -78% (active) | -43.4% (active) | -66.4% (active) | -23.6% (active) | -38% (active) | -53.2% (active) | -94.1% (active) | -71% (active) | 40.8% | -82.8% (active) | -92.5% (active) | -57.6% (active) | -44% (active)
CC(=O)c1cc(-c2ccccc2N)n(-c2ccc3c(c2)OCO3)c1C | 51.6% | 50.9% | 29.1% | 40.2% | 45.6% | 21.2% | 41.7% | -12% (active) | 11.8% | 16.1% | 14% | 19.8% | 18.7% | 30% | 48.3% | 33.7% | 22% | 5.55% (active) | 13.1% | 
CCNCc1ccc(O)c2ncccc12 | 15.4% | 25.1% | 34% | 18.1% | 5.97% (active) | 22.7% | 35.3% | 59.5% | 27.3% | 29% | 19% | 24.2% | 23% | 64.7% | 17.8% | 27.9% | 46% | 37.7% | 27.3% | 
